Targets with a hit are over-represented here; the source holds about 7,900 in all. About 0.6% of all pairs of compound and target were hits. A number with no mark means an inactive call.
Key:
Experiment in all cases: log2 fold change, soluble protein after heating vs DMSO (PISA); higher = thermal stabilisation; K562 cells, 10 uM, 30 min; active = over 0.2 and 3.5 SD of the protein, either way, in both replicates (recomputed)
[1] = compound: CN1CCN(CCOc2cc(OC3CCOCC3)c3c(Nc4c(Cl)ccc5c4OCO5)ncnc3c2)CC1 [saracatinib]
In short: (§1)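 K562 cells at 2×10^6 cells/mL were treated for 30 min with 10 μM compound, and aliquots were heated for 3 min over 48°C-58°C before pooling. Extraction used PBS with 0.5% NP-40 at 4°C, and soluble protein was the supernatant after 21,000xg for 90 min, measured by TMTpro 16plex LC-MS/MS with channel sums equalised. Thermal stability values, relative to control samples and from duplicates, are log2 fold changes.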

[2] = compound: CN1CCN(c2nc(C3=C(c4c[nH]c5ccccc45)C(=O)NC3=O)c3ccccc3n2)CC1 [sotrastaurin]
In short: as §1

[3] = compound: CN1CC[C@H](c2c(O)cc(O)c3c(=O)cc(-c4ccccc4Cl)oc23)[C@H](O)C1 [alvocidib]
In short: as §1

[4] = compound: CN1CCc2c(c3ccccc3n2Cc2ccc(C(=O)NO)cc2)C1 [Tubastatin A]
In short: as §1

[5] = compound: CNC(=O)C1=CC=CC=C1NC2=NC(=NC=C2Cl)NC3=C(C=C(C=C3)N4CCOCC4)OC
In short: as §1

[6] = compound: CNC(=O)c1ccc(Nc2ncc(C(F)(F)F)c(NCc3nccnc3N(C)S(C)(=O)=O)n2)cc1 [defactinib]
In short: as §1

[7] = compound: CNCc1ccc(-c2[nH]c3cc(F)cc4c3c2CCNC4=O)cc1 [rucaparib]
In short: as §1

[8] = compound: CNc1nc(-c2ccc3c(N)n[nH]c3c2)cc(N2C[C@@H](C(=O)NC3CCCCC3)CC[C@H]2C)n1
In short: as §1

[9] = compound: COC(=O)N[C@@H](C)CNc1nccc(-c2cn(C(C)C)nc2-c2cc(Cl)cc(NS(C)(=O)=O)c2F)n1 [encorafenib]
In short: as §1

[10] = compound: COC(=O)[C@H](CCSC)NC(=O)C1=C(C=C(C=C1)NC[C@H](CS)N)C2=CC=CC=C2
In short: as §1

Chain of UniProt Q12873 (Q12873 whole entry, looked up): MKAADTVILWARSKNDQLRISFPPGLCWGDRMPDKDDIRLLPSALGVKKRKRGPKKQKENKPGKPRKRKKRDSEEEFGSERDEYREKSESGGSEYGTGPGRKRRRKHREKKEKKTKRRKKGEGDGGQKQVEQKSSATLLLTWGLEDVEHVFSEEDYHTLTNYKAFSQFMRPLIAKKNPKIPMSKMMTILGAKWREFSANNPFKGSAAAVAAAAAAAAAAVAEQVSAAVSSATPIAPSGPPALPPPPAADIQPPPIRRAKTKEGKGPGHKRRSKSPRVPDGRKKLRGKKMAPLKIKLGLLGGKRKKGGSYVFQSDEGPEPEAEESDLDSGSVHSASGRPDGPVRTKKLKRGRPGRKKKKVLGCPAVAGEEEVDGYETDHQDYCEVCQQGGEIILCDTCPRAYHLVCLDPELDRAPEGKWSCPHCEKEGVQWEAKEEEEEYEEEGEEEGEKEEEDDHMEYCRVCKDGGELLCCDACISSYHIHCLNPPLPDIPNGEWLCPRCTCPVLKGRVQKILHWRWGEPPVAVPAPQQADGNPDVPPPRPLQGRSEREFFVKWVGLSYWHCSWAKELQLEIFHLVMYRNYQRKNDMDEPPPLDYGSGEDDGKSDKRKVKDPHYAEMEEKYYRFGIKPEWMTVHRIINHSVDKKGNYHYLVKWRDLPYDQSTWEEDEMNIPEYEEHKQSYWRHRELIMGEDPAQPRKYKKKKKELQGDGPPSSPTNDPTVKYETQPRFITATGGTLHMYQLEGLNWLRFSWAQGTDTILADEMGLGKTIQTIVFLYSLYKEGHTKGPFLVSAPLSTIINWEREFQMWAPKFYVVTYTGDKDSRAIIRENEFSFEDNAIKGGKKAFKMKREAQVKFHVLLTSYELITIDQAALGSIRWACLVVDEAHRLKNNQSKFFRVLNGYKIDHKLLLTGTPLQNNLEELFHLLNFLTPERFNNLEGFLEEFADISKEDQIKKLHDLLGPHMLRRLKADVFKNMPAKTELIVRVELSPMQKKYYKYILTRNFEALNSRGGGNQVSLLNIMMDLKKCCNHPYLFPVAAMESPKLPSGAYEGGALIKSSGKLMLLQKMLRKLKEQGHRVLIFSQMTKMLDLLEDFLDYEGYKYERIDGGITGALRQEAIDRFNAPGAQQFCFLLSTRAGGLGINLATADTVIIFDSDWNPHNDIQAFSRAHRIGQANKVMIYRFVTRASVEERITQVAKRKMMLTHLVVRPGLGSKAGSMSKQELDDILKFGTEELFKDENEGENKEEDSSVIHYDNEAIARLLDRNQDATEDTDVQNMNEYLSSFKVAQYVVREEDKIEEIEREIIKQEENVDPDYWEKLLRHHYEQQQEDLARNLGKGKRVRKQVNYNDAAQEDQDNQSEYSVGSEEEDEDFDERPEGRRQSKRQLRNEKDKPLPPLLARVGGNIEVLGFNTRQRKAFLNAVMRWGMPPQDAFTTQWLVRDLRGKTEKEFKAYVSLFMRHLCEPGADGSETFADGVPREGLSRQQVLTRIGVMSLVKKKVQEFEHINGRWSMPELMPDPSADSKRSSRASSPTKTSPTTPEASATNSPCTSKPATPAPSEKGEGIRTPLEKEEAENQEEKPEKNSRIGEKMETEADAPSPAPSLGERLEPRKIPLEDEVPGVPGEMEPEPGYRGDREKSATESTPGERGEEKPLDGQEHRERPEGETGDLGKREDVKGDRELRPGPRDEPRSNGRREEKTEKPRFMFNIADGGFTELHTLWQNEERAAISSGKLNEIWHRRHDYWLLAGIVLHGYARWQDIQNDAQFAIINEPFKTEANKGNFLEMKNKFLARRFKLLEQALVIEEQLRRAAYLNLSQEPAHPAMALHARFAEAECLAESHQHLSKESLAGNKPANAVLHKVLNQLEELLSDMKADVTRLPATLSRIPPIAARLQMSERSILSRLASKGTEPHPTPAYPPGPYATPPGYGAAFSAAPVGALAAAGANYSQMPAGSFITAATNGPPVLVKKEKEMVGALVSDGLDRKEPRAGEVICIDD
Chain of UniProt Q5JTJ3 (Q5JTJ3 whole entry, looked up): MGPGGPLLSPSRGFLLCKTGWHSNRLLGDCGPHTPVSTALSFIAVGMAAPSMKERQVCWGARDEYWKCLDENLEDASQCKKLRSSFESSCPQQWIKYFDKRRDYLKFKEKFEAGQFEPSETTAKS
Chain of UniProt P23786 (P23786 whole entry, looked up): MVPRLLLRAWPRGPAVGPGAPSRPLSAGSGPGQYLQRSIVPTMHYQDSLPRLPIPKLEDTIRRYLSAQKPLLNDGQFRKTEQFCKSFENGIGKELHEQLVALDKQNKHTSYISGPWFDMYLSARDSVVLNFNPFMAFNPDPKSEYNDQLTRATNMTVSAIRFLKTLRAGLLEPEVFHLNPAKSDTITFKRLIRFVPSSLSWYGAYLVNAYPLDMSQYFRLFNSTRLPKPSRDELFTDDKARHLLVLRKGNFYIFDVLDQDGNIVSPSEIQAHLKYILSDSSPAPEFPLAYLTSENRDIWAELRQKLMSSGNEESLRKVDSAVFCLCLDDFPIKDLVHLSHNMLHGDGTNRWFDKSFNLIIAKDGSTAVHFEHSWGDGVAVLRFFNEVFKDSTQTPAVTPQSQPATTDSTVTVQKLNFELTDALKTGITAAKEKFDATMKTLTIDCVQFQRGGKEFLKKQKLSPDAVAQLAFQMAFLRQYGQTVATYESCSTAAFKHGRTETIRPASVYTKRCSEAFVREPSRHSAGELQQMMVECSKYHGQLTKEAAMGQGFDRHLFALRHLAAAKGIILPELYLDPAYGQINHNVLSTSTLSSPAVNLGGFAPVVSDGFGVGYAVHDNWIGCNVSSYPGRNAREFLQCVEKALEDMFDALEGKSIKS
Chain of UniProt P51790 (P51790 whole entry, looked up): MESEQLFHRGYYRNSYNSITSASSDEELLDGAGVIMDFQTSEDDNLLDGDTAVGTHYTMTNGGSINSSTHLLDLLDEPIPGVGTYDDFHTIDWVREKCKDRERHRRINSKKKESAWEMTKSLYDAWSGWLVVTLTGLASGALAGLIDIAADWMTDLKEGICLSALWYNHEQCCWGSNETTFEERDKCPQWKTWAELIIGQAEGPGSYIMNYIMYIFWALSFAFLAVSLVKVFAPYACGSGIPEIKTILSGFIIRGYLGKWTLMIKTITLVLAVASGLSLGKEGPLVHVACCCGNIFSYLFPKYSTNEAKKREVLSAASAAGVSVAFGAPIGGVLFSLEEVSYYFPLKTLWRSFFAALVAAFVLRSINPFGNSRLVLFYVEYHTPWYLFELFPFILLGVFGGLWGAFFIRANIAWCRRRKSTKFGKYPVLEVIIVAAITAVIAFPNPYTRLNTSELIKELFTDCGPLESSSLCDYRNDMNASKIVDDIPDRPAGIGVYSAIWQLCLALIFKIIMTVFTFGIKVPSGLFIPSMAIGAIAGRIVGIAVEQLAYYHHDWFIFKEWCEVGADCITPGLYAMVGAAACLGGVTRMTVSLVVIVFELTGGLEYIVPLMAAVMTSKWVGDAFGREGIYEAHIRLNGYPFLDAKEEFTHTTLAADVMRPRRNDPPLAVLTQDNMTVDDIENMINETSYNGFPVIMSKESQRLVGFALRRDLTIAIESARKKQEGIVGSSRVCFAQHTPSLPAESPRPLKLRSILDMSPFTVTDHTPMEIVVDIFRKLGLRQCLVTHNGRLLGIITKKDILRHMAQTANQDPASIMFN
Chain of UniProt P46108 (P46108 whole entry, looked up): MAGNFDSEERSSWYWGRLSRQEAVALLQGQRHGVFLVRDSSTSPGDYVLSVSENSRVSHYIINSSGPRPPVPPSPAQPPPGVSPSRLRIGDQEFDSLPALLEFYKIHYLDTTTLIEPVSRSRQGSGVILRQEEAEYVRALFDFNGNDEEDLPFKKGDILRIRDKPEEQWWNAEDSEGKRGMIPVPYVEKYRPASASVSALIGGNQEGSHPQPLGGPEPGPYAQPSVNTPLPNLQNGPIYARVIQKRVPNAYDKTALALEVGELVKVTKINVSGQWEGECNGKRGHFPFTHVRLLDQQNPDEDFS
Chain of UniProt P24311 (P24311 whole entry, looked up): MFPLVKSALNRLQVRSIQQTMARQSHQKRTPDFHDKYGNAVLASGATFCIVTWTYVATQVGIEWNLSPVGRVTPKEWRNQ
Chain of UniProt Q9Y5P4 (Q9Y5P4 whole entry, looked up): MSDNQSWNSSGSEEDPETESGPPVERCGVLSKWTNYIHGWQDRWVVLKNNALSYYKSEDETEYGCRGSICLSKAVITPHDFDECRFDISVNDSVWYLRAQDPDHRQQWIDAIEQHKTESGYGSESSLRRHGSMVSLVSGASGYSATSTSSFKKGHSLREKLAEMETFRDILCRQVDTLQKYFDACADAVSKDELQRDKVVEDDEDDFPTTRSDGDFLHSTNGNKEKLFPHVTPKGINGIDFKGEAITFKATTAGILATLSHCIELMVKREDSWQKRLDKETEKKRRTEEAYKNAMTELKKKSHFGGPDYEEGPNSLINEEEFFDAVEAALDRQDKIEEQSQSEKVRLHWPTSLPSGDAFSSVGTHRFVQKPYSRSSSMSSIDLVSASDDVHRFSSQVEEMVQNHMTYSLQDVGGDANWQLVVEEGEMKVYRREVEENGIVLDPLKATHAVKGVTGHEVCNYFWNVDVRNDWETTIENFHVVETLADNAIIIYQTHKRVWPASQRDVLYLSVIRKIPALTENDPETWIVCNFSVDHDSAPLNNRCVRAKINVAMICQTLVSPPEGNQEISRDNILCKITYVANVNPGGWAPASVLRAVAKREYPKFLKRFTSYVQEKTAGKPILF
Chain of UniProt P46109 (P46109 whole entry, looked up): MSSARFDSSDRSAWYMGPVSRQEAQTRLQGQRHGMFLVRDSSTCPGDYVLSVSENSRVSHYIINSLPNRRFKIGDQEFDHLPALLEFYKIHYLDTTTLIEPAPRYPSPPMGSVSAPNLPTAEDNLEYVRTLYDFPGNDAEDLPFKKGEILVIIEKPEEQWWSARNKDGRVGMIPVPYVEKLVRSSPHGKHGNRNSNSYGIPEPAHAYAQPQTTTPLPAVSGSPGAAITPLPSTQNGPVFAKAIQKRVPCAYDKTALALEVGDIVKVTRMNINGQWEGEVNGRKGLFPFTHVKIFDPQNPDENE
Chain of UniProt Q9NRR8 (Q9NRR8 whole entry, looked up): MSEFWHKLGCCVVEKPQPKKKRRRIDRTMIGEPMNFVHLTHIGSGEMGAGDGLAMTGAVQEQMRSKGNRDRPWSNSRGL

Target | log2 fold change [1] | log2 fold change [2] | log2 fold change [3] | log2 fold change [4] | log2 fold change [5] | log2 fold change [6] | log2 fold change [7] | log2 fold change [8] | log2 fold change [9] | log2 fold change [10]
CERT isoform 3 (UniProt Q9Y5P4) | 0.033 | 0.014 | 0.002 | -0.105 | 0.131 | -0.097 | -0.009 | 0.116 | -0.015 | 0.047
CCNB1 (UniProt P14635) | -0.005 | 0.02 | -0.006 | -0.018 | -0.051 | -0.065 | -0.025 | -0.034 | -0.002 | 0.035
CLASP2 isoform 3 (UniProt O75122) | -0.073 | -0.232 | -0.132 | 0.016 | -0.041 | -0.1 | 0.015 | 0.035 | 0.084 | -0.043
CSNK2A1 (UniProt P68400) | 0.016 | 0.059 | -0.082 | -0.019 | 0.263 (active) | -0.113 | -0.079 | -0.045 | -0.038 | -0.034
CCNDBP1 (UniProt O95273) | 0.078 | -0.209 | -0.007 | 0.001 | 0.115 | -0.107 | -0.002 | -0.04 | 0.062 | -0.027
CRK (UniProt P46108) | -0.768 (active) | 0 | -0.032 | 0.092 | -0.003 | -0.056 | -0.025 | -0.006 | 0.021 | -0.024
CCZ1 (UniProt P86791) | 0.079 | -0.003 | -0.052 | -0.016 | 0.012 | -0.018 | -0.006 | -0.025 | -0.01 | -0.019
CDKN2AIP (UniProt Q9NXV6) | 0.057 | 0.023 | 0.018 | 0.013 | 0.052 | 0.055 | -0.055 | 0.033 | 0.02 | -0.029
CHD3 isoform 3 (UniProt Q12873) | -0.067 | -0.312 | -0.12 | 0.096 | -0.029 | -0.253 | 0.134 | -0.024 | 0.136 | -0.087
CES2 isoform 4 (UniProt O00748) | 0.04 | 0.196 | 0.065 | 0.115 | 0.247 | -0.164 | 0.3 | 0.218 | -0.145 | 0.044
COA6 isoform 2 (UniProt Q5JTJ3) | 0.175 | 0.063 | 0.012 | 0.07 | 0.354 | -0.022 | -0.068 | 0.138 | -0.055 | 0.072
COX7B (UniProt P24311) | 0.174 | 0.058 | 0.026 | -0.087 | 0.059 | 0 | -0.02 | -0.049 | -0.036 | -0.073
COASY isoform 2 (UniProt Q13057) | 0.003 | -0.001 | -0.12 | -0.001 | 0.035 | -0.065 | 0.011 | -0.03 | 0.034 | -0.029
CCDC9 (UniProt Q9Y3X0) | 0.023 | 0.077 | 0.192 | -0.046 | -0.038 | 0.148 | 0.116 | -0.031 | -0.021 | 0.004
CLSPN (UniProt Q9HAW4) | 0.076 | 0.002 | -0.102 | 0.039 | 0.053 | -0.183 | -0.11 | -0.102 | 0.031 | 0.047
COPS3 (UniProt Q9UNS2) | -0.016 | 0.02 | -0.019 | -0.025 | -0.021 | -0.023 | -0.037 | -0.013 | -0.003 | 0.033
CAMKK2 (UniProt Q96RR4) | 0.03 | -0.042 | 0.048 | 0.105 | 0.36 | -0.104 | -0.084 | -0.101 | 0.057 | 0.057
CS (UniProt O75390) | -0.001 | 0.02 | -0.074 | -0.015 | 0.011 | -0.069 | 0.022 | -0.055 | -0.042 | -0.002
CD55 isoform 7 (UniProt P08174) | 0.06 | -0.01 | 0.03 | 0.033 | 0.012 | 0.007 | 0.022 | 0.028 | -0.016 | 0.039
CPT2 (UniProt P23786) | -0.089 | -0.136 | -0.062 | 0.032 | 0.147 | -0.164 | -0.096 | 0.363 | -0.074 | -0.057
CSE1L (UniProt P55060) | 0.032 | -0.076 | -0.069 | -0.033 | 0.016 | -0.092 | -0.059 | -0.057 | 0.022 | -0.013
CNN3 (UniProt Q15417) | 0.063 | -0.122 | -0.017 | 0.02 | 0.036 | -0.13 | 0.048 | 0.008 | 0.009 | 0
CRKL (UniProt P46109) | -1.42 (active) | 0.003 | -0.044 | 0.003 | -0.01 | -0.052 | -0.001 | 0 | 0.016 | 0.008
CETN2 (UniProt P41208) | 0.095 | 0.077 | -0.013 | -0.128 | -0.03 | -0.054 | 0.031 | 0.058 | -0.079 | 0.06
CAMK2G isoform 6 (UniProt Q13555) | -0.005 | -0.088 | 0.123 | -0.012 | 0.25 | 0.14 | 0.061 | 0.129 | 0 | -0.074
CMTM3 (UniProt Q96MX0) | -0.006 | -0.01 | -0.022 | -0.012 | -0.019 | -0.096 | 0.129 | -0.075 | -0.072 | 0.05
CA8 (UniProt P35219) | -0.054 | -0.023 | -0.127 | 0.084 | 0.118 | -0.163 | 0.068 | 0.018 | 0.024 | 0.014
COQ9 (UniProt O75208) | -0.009 | -0.052 | -0.041 | -0.045 | -0.047 | -0.045 | 0.001 | 0.042 | -0.013 | -0.016
CLCN3 isoform 2 (UniProt P51790) | 0.104 | -0.002 | -0.079 | -0.06 | -0.018 | -0.009 | -0.002 | -0.015 | -0.027 | -0.014
CDC42SE1 (UniProt Q9NRR8) | 0.074 | -0.033 | -0.019 | -0.562 (active) | 0.228 | -0.041 | 0.087 | 0.01 | -0.032 | 0.077
